# Measurements reported in PMC6919601, “Identification of Plasmodium dipeptidyl aminopeptidase allosteric inhibitors by high throughput screening” (PLoS ONE, 2019).
# Among all 110,000 compounds or so, about 230 (0.21%) showed an effect of 50% or more. Shown is part of a subset that was picked to be rich in strong results.
# Target: DPAP1 (Plasmodium falciparum, UniProt Q8IIJ9)
# Test: primary screen, percent inhibition; read by cleavage of a fluorogenic dipeptide substrate; higher = more effect of the substance
# Design: species or system P. falciparum D10 trophozoite lysates; single well
# 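Also: 30 min substrate incubation versus DMSO and 10 µM JCP410 controls.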
# DPAP1, sequence (Q8IIJ9 whole entry, looked up): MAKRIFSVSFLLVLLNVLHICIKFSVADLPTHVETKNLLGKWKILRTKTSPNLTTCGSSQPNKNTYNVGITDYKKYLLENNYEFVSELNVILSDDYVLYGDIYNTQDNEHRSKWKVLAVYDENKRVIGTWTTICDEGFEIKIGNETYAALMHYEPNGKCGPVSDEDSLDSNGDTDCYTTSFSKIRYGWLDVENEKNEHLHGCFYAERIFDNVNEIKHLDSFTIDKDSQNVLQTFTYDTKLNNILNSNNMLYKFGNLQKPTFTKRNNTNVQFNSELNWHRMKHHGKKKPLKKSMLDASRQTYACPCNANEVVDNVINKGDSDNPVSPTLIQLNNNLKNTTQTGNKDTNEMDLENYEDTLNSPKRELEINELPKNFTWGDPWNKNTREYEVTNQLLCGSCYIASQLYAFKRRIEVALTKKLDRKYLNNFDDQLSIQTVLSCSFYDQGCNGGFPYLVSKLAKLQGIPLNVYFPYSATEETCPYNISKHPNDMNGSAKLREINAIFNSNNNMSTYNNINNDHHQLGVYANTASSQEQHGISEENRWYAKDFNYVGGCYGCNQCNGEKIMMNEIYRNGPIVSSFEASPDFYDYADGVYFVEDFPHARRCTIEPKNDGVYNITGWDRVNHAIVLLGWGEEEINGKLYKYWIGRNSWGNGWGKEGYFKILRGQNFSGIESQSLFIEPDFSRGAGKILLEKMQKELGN
row,SMILES,% Inhibition @ 10 uM
1,CCN1CCN(C(=O)C2CC(c3ccc(OC)cc3)=NO2)CC1 (stereo not drawn),1.62%
2,COc1ccc(OC)c(C2C3=C(O)CCCC3=NC(C)=C2C(=O)Nc2ccccn2)c1 (stereo not drawn),-8.82%
3,CCOC(=O)C1=C(CN2CCN(C(=O)OCC)CC2)NC(=O)NC1c1cccc(OC)c1OC (stereo not drawn),2.12%
4,CCCN1CCN(C(=O)Cn2cccc2C(=O)c2ccccc2)CC1,1.15%
5,C1=C(c2ccc3c(c2)c2c4n3CCN(Cc3ccccc3)C4CCC2)C2CCN1CC2 (stereo not drawn),70.5%
6,Cc1ccc(OCCNC(=O)Cn2cnc3c(=O)n(C)c(=O)n(C)c32)cc1C,-9.26%
7,N#C/C(=C\c1c(Oc2ccccc2Cl)nc2ccccn2c1=O)c1nc2ccccc2[nH]1,-1.86%
8,CCc1cc2c(cc3c(=O)n(CC(=O)NCCc4ccc(OC)c(OC)c4)nc(CC)n32)s1,3.29%
9,O=C(c1ccco1)N1CCN(c2nc3ccccc3n3nnnc23)CC1,2.76%
10,O=C1N=C(N2CCN(Cc3ccccc3)CC2)S/C1=C\c1cccc(O)c1,51%
11,CC(C)CC(=O)Nc1ccc(-c2nc3cc(Cl)ccc3o2)cc1,-1.57%
12,Cc1ccc2nc(O)c3cc(C(=O)NCCc4ccsc4)sc3c2c1,1.72%
13,Cc1c(CC(C)C)nc(N)c(C#N)c1-c1ccccc1,99.3%
14,COc1ccc(OC)c(C2CC(=O)N3CN(C4CCCCC4)CSC3=C2C#N)c1 (stereo not drawn),9.77%
15,Cc1cccc(C)c1-n1c(C)cc(/C=C2\C(=N)N3N=C(S(C)(=O)=O)SC3=NC2=O)c1C,5.1%
16,CCOc1ccc(N2CC(C(=O)Nc3ccc(Br)cc3C)CC2=O)cc1 (stereo not drawn),4.05%
17,O=[N+]([O-])c1ccc(S(=O)(=O)n2cnc3ccccc32)cc1,2.81%
18,Cc1cc(C)c2c(=O)n(CC(=O)NCc3ccccc3Cl)sc2n1,83.7%
19,c1ccc(C(CCNC2CN3CCC2CC3)c2ccccc2)cc1 (stereo not drawn),-0.0908%
20,O=C(Nc1cnc2ccccc2c1O)N1CCC(Cc2ccccc2)CC1,5.43%
21,CC(C)c1nc2ccccc2n1Cc1ccccc1F,1.12%
22,CSC1=C(C#N)C2(CCCC2)C(C#N)C(=O)N1 (stereo not drawn),-0.239%
23,O=C1C(Nc2cccc(Br)c2)=C(N2CCCCC2)C(=O)c2ccccc21,1.84%
24,COc1ccc(C2=NN3C(C2)c2cccc(OC)c2OC3(C)C)cc1 (stereo not drawn),38.5%
25,O=C(NCc1ccc2c(c1)OCO2)c1cc(-c2ccccc2F)no1,-2.07%
26,CCCCSc1nc(-c2cccs2)cc(C(F)(F)F)c1C#N,60.7%

row,SMILES,% Inhibition @ 10 uM
1,Cc1cccc(Cc2c(C)nc3c(C(=O)NCCc4ccccc4)cnn3c2C)c1,-16.3%
2,CNC(=O)/C(C#N)=C/c1c(Oc2cc(C)ccc2C(C)C)nc2ccccn2c1=O,17%
3,N#Cc1c(-c2ccccc2)cc(-c2ccccc2)c(C#N)c1N,0.716%
4,Cc1ccccc1N1C(=O)/C(=C\c2c(C)[nH]c3ccccc23)C(=O)NC1=S,4.15%
5,N#Cc1c(S)nc2c(c1/C=C/c1ccccc1)CCC2,17.3%
6,Cc1nsc2ccc3ccccc3c12,3.36%
7,O=C1C(S(=O)c2ccc(Cl)cc2)=C(O)c2cccc3cccc1c23 (stereo not drawn),77.5%
8,CC(C)CSc1nc(N)c2c3c(sc2n1)CCC3,81.4%
9,Cn1c(=O)c2c(nc(CN3CCc4ccccc4C3)n2CCCc2ccccc2)n(C)c1=O,59.1%
10,Cc1ccc(-c2cc(C(F)F)n3ncc(C(=O)NC(C)c4ccccc4)c3n2)cc1 (stereo not drawn),0.778%
11,CCc1c(C#N)c(S)nc(C)c1C(=O)Nc1ccccc1,55%
12,CC(C)CCNC(=O)c1noc2c1COc1ccccc1-2,88.5%
13,Cc1ccc2c(c1)-c1onc(C(=O)NCCC(C)C)c1CO2,1.14%
14,CCc1nc(SCc2cccnc2)c(C#N)c(C(F)(F)F)c1C,0.775%
15,Cc1ccc(/C=C(\C#N)C(N)=S)o1,79.5%
16,CCN(C(=O)c1ccco1)c1nc(-c2ccccc2)cs1,72.9%
17,CCOc1c(/C=C2/S/C(=N\c3ccccc3)N(C)C2=O)cccc1OC,1.57%
18,CC(=O)c1ccc(N2CCN(Cc3ccc(C)cc3C)CC2)cc1,-5.11%
19,CCn1c2ccccc2c2nnc(N3CCC(C)CC3)nc21,-3.1%
20,CSc1nc(N)c2c3c(sc2n1)CN(Cc1ccccc1)CC3,-1.66%
21,CC(C)CCNC(=O)c1nnc(-c2ccccc2)o1,-3.34%
22,Cc1ccc(-c2noc(CCC(=O)NCc3ccc(F)cc3Cl)n2)cc1,-0.999%
23,Cc1cccc(N2C(=O)C3C4c5ccccc5C(C)(c5ccccc54)C3C2=O)c1 (stereo not drawn),2.6%
24,Cc1nc2c3ccccc3n3c(CCCC(=O)NC4CCN(Cc5ccccc5)CC4)nnc3n2n1,2.04%
25,CN(C)CCN(C)C1CCN(Cc2ccccc2)CC1,0.162%
26,COc1cccc(CNC(=O)CNC(=S)N(Cc2ccccc2)Cc2cccnc2)c1,-0.406%

row,SMILES,% Inhibition @ 10 uM
1,COc1ccc(C2CC(=O)N3CN(CCC(C)C)CSC3=C2C#N)cc1OC (stereo not drawn),46.8%
2,C=CCSc1nc(N)c(C#N)c(CC)c1C#N,65.5%
3,Fc1ccccc1CSCc1nc2ccccc2[nH]1,-4.6%
4,NC(=O)c1sc2nc(N3CCOCC3)c3c(c2c1N)CCCC3,50.2%
5,N#CC1=C(N)SC(N)=C(C#N)C1c1cccs1,40.6%
6,CCOc1ccc(-c2cc(NC(=O)c3noc4c3COc3ccccc3-4)on2)cc1OCC,-1.72%
7,O=C(COc1ccccc1)NC(Cc1c[nH]c2ccccc12)C(=O)O (stereo not drawn),10.2%
8,CCCOc1ccc(CN(C(=O)c2nc(SC)ncc2Cl)C2CCS(=O)(=O)C2)cc1 (stereo not drawn),-4.64%
9,CCOc1ccc(C(=O)CCN(C)CC(=O)O)cc1,89.9%
10,CC(C)C[C@H](NC(=O)OCc1ccccc1)C(=O)NCC(=O)CN(Cc1ccco1)C(=O)OC(C)(C)C,-7.36%
11,CCOC(=O)c1c(NC(=O)/C=C/C(=O)O)sc2c1CCN(Cc1ccccc1)C2,-1.92%
12,O=C1C(Nc2cccc(O)c2)=C(N2CCCCC2)C(=O)c2ccccc21,0.162%
13,CC1(C)CC(=O)C2=C(C1)N(c1nc[nH]n1)C(N)=C(C#N)C2c1cccc(Cl)c1 (stereo not drawn),5.48%
14,O=C(NC1CCCC1)c1ccc(Cl)c([N+](=O)[O-])c1,-4.91%
15,CC(C)Cc1c(C#N)c(SCC(N)=O)nc2c1CCCC2,9.71%
16,O=C(N/C(=C\c1ccco1)C(=O)N1CCN(C/C=C/c2ccccc2)CC1)c1ccccc1,2.09%
17,COc1cc(/C=C2\N=C(c3cc(OC)c(OC)c(OC)c3)OC2=O)cc(OC)c1OC,0.607%
18,Cc1ccc(CNC(=O)c2nn(C)c3c2CSc2ccccc2-3)cc1,51.6%
19,CCn1c(S)nc2c(=O)oc3ccccc3c21,14%
20,CC(C)c1ccc(S(=O)(=O)Nc2ccc3oc(=O)sc3c2)cc1,1.13%
21,COc1ccc2cc3cc(C(=O)NCCN4CCc5ccccc5C4)sc3nc2c1,4.61%
22,Cc1ccsc1CCN1CSC2=C(C#N)C(c3ccc(Cl)cc3)CC(=O)N2C1 (stereo not drawn),51.6%
23,CCC(C)NC(=O)c1ccccc1NS(=O)(=O)c1ccc(NC(C)=O)cc1 (stereo not drawn),-0.872%
24,O=C(NC1CCCCC1)C1CCCN(S(=O)(=O)N2CCCCC2)C1 (stereo not drawn),-4.99%
25,O=C(CN1CCCC1)Nc1c2c(nc3ccccc13)N(c1ccccc1)CC2,0.144%
26,CCC1(C)Cc2c(sc3nc(SCC(=O)c4ccccc4)nc(N)c23)CO1 (stereo not drawn),0.992%

row,SMILES,% Inhibition @ 10 uM
1,O=c1oc2c(cc(NS(=O)(=O)c3ccc(F)cc3)c3ccccc32)s1,-2.54%
2,CN(CC(=O)NC1CCCCCC1)S(=O)(=O)c1ccc(F)cc1,3.17%
3,CCc1nccn1C(=O)c1cnn2c(C(F)F)cc(-c3ccccc3)nc12,75.7%
4,CCOc1cc(C2c3c(oc4ccccc4c3=O)C(=O)N2c2nc(C)c(C(C)=O)s2)ccc1O (stereo not drawn),-0.828%
5,O=C(NCc1ccc(F)cc1)c1noc2c1COc1ccccc1-2,69.7%
6,COc1cccc(C(=O)N2CCN(C(=O)CCC3CCCC3)CC2)c1,0.587%
7,CCOC(=O)N1CCN(C(=O)Cc2cn(C)c3ccccc23)CC1,85.9%
8,COc1cc(CN2CCN(c3ccccc3C)CC2)cc(OC)c1,1.9%
9,CN(C)c1ccc(-c2c(C#N)c(N)nc(S)c2C#N)cc1,7.55%
10,N#CC1=C2SCN(CCc3ccccc3)CN2C(=O)CC1c1cccs1 (stereo not drawn),42.6%
11,Cc1nc(O)nc(O)c1S(=O)(=O)N1CCN(CCOc2ccc(Cl)cc2)CC1,-1.38%
12,CCCN1C(=O)c2n[nH]c(C)c2C1c1cccnc1 (stereo not drawn),-4.67%
13,Cn1c(=O)c2nc(-c3ccccc3)c(-c3ccccc3)nc2n(C)c1=O,4.03%
14,CCCOc1ccc(C2C3=C(O)CC(C)(C)CC3=NC(C)=C2C(=O)Nc2ccccc2OC)cc1 (stereo not drawn),-0.864%
15,CSCCCN(C)CCc1ccccn1,-7.56%
16,CN1CSC2=C(C#N)C(c3ccccc3)CC(=O)N2C1 (stereo not drawn),32.9%
17,Cc1ccc2nc(C)n3c4ccccc4c(NC(=O)c4ccccc4)c3c2c1,-6.87%
18,COc1ccc(-c2cc(-c3ccccc3)nc(N3CCOCC3)n2)cc1OC,-2.6%
19,COC(=O)CSc1nc(C)c(C)c(C)c1C#N,4.15%
20,CCN1CCc2c(sc3nc(S)nc(N)c23)C1,42.8%
21,Cc1cc(/C=C2/C(=N)N3C(=NC2=O)SN=C3S(=O)(=O)C(C)C)c(C)n1Cc1ccccc1,-7.21%
22,C/N=C1/S/C(=C\c2ccc(N3Cc4ccccc4C3)cc2)C(=O)N1C,-5.19%
23,CC(Sc1nc(-c2ccccc2)c(-c2ccccc2)[nH]1)C(=O)O (stereo not drawn),-3.04%
24,Cc1ccc(-c2cc(C(F)F)n3ncc(C(=O)N4CCc5ccccc5C4)c3n2)cc1,0.778%
